Hit rate of the full screen: of about 360,000 compounds, about 11,000 (3.1%) were called active. Entries that show only a call come without a potency. Another 4% or so got no clear call; they are omitted. Calls follow the shape of the dose curve; as a rule, active = well fitted inhibition curve with a large enough effect; inconclusive = small, poorly fitted or top-dose-only effect; inactive = no such curve, though single readings can be large or run the other way. The full list was thinned out, with actives kept by preference.
Potency is read from the fitted curve at half-maximal effect.

The target of the assay is Schistosoma mansoni thioredoxin glutathione reductase (TGR) (UniProt Q962Y6). As to the kind of experiment: qHTS Assay for the Inhibitors of Schistosoma Mansoni Peroxiredoxins. Also: nearly all actives have a fitted effect of over 60% in size. Conditions: purified TGR, DTNB reduction, TNB absorbance 405 nm; series mostly up to 114 µM. The gist of the method:
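Kinetic colorimetric format: TGR-catalysed, NADPH-driven DTNB reduction monitored via TNB absorbance. Enzyme dispensed at 20 nM; compound exposure 15 min at room temperature before reaction start.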
For orientation: qHTS replaces the single test concentration by a dilution series.
`Cc1ccc(C(=O)Nc2cc3c(cc2N2CCCC2)n(C)c(=O)c(=O)n3C)cc1`: the Potency result was “inactive”.

Turning to `CCC(=O)N1CCc2cc(Br)cc(S(=O)(=O)CCC(=O)NCCc3ccc(OC)c(OC)c3)c21`, the Potency result is “inactive”.

Regarding `O=c1cc(-c2ccccc2)n2c(SCc3ccccc3)nnc2[nH]1`, the Potency entry was “inactive”.

For the compound `O=C(NCCCN1CCOCC1)c1ccc([N+](=O)[O-])cc1[N+](=O)[O-]`, the Potency entry is “inactive”.

Regarding `COc1ccc(-c2nc(SCC(=O)N3CCCC3)n[nH]2)cc1`, the Potency entry was “inactive”.

Regarding `CCC(=O)N1CCc2cc(S(=O)(=O)NC(Cc3ccccc3)C(=O)NCc3ccc(C)cc3)ccc21` (configuration not stated), the Potency result was “inactive”.

With `Cc1ccc2oc(=O)c3cnn(CC(=O)N4CCN(c5cccc(Cl)c5)CC4)c3c2c1`, the Potency entry is “inactive”.

`CCOc1ccc(-n2c(C)nc3c(cnn3-c3ccc(C)cc3)c2=O)cc1`: the Potency result was “inactive”.

For the compound `CCOc1ccc(NC(=O)CC2C(=O)N(c3cccc(OC)c3)C(=O)N2C2CCCCC2)cc1` (configuration not stated), the Potency entry is “inactive”.

Regarding `CCOc1ccc(CCNC(=O)c2csc3c2CCCCC3)cc1`, the Potency result was “inactive”.

On to `CCOc1ccc(C2CC(=O)c3c([nH]c(C(=O)OCc4ccccc4)c3C)C2)cc1` (configuration not stated), for which the Potency result is “inactive”.

Take `Clc1cccc(-c2nc3nc4ccccc4nc3n2Cc2ccco2)c1`: the Potency was 17.8 µM (active).

In the case of `COc1ccc(-c2cc(C(=O)NCc3cc(OC)c(OC)c(OC)c3)[nH]n2)cc1`, the Potency result is “inactive”.

`O=C(c1ccc(Cl)cc1)n1nc(-c2cccnc2)nc1NCc1ccc(F)cc1`: the Potency entry was “inactive”.

Take `COc1ccc(C)cc1NC(=S)N1CCOCC1`: the Potency is 17.8 µM (active).

`Cc1cc2c(cc3c(SCc4nc(-c5ccccc5)oc4C)nnc(C)n32)o1`: the Potency result is “inactive”.

On to `Cc1ccc2nc3c(cc(C(=O)NC4CCCCC4)c(=N)n3C(C)C)c(=O)n2c1`, for which the Potency entry is “inactive”.

For `O=C(NC1CCCCC1)c1ccc(Cn2c(SCc3ccccc3)nc3cccnc32)cc1`, the Potency entry was “inactive”.

In the case of `COc1ccc(N2CCN(C3CC(=O)N(c4ccc5c(c4)OCCO5)C3=O)CC2)cc1` (configuration not stated), the Potency entry is “inactive”.

In the case of `Cc1cccc2cc(CN(Cc3cccs3)C(=S)NCc3ccco3)c(=O)[nH]c12`, the Potency entry is “inactive”.

Regarding `Cc1cccc(C)c1-n1ncc(C(=O)NCCCN2CCCCC2)c1C1CCN(C(=O)OC(C)(C)C)CC1`, the Potency result was “inactive”.

As for `C=CCN(CC=C)CCOc1ccccc1[N+](=O)[O-]`, the Potency result is “inactive”.

Take `Cc1ccc(NS(=O)(=O)c2ccc3c(c2)n(C)c(=O)c(=O)n3C)c(C)c1`: the Potency entry is “inactive”.

For `COc1cc(CC(=O)N/N=C/c2ccccc2)c([N+](=O)[O-])cc1OC`, the Potency result was “inactive”.

For `Nn1c(SCC(=O)Nc2nccs2)nnc1-c1ccco1`, the Potency result is “inactive”.

On to `COc1ccc(OC)c(CNC(=O)CN2C(=O)CCn3nc(-c4cn(C)c5ccccc45)cc32)c1`, for which the Potency entry is “inactive”.

With `Cn1nnnc1SCCCNCc1ccc(Cl)cc1`, the Potency entry is “inactive”.

With `O=C(CSc1nccn1Cc1ccc(F)cc1)NCc1ccccc1`, the Potency entry was “inactive”.

Consider `COc1ccc(COCC(O)CN2CCC(C(N)=O)CC2)cc1` (configuration not stated), for which the Potency result was “inactive”.

With `CC/C(O)=N\S(=O)(=O)c1ccc(N=NN(C)C)cc1`, the Potency result is “inactive”.

Take `CCC1(CC)Cc2ccccc2-c2nc(CCl)[nH]c(=O)c21`: the Potency was 3.16 µM (active).

Consider `COc1ccc(N2CCN(C3=NS(=O)(=O)C(c4cccc(Br)c4)=C3C)CC2)cc1`, for which the Potency entry was “inactive”.

As for `CCc1ccc(CN(C)C(=O)CCc2nnc(-c3ccc(-c4ccccc4)cc3)o2)nc1`, the Potency was 35.5 µM (active).

Consider `CC(C)OCCCNC(=O)c1ccc(C2SCC(=O)N2Cc2ccco2)cc1` (configuration not stated), for which the Potency was 25.1 µM (active).

In the case of `O=C(CSc1nc2ccccc2c(=O)n1CCCO)NC1CC1`, the Potency result was “inactive”.

`CCOc1ccc(NCCC(=O)c2ccc3c(c2)OCO3)cc1`: the Potency is 1.41 µM (active).

Turning to `CCSc1nnc2c(n1)OC(c1ccc(OCC(=O)O)cc1)Nc1ccccc1-2` (configuration not stated), the Potency entry was “inactive”.

For the compound `CC1(C)CC(=O)C(N=Nc2ccc(S(=O)(=O)N3CCCCCC3)cc2)=C(O)C1`, the Potency entry was “inactive”.

`O=C(CSc1ncc(S(=O)(=O)c2ccc(Br)cc2)c(=O)[nH]1)Nc1ccc2c(c1)OCCO2`: the Potency result is “inactive”.

With `COc1ccccc1NC(=O)c1cc(C2CC2)nc2c1c(C)nn2-c1ccc(C)cc1`, the Potency result is “inactive”.

For `CCOC(=O)c1cc(C)nc(S(C)(=O)=O)c1C#N`, the Potency was 35.5 µM (active).

Consider `Cc1cccc(NC(=O)c2ccc(F)c(S(=O)(=O)N(C)C3CCCCC3)c2)c1`, for which the Potency entry was “inactive”.

As to `CC(Nc1ccc(-c2nc(-c3ccco3)no2)cc1[N+](=O)[O-])c1ccccc1` (configuration not stated), the Potency is 31.6 µM (active).

Regarding `O=C(NCc1ccc2c(c1)CCN2C(=O)c1ccccc1)c1ccccc1`, the Potency result was “inactive”.

For the compound `O=S(=O)(NCCCN1CCOCC1)c1ccc(F)c(Cl)c1`, the Potency result is “inactive”.

`CN(Cc1ccccc1)C(=O)c1cn(C)c2ccc(S(=O)(=O)N3CCCCC3)cc2c1=O`: the Potency result is “inactive”.

As for `O=C(CCS(=O)(=O)c1ccccc1)NC1CCCC1`, the Potency entry was “inactive”.

Consider `COc1ccc(N2CCN(c3nc(-c4ccccc4F)nc4ccccc34)CC2)cc1`, for which the Potency result was “inactive”.

For the compound `COc1ccccc1OCC(=O)O/N=C(\N)c1ccccn1`, the Potency entry was “inactive”.

In the case of `COc1cc(NC(=O)CN2CCN(S(=O)(=O)c3ccc(Br)cc3)CC2)cc(OC)c1`, the Potency result is “inactive”.

Consider `NC(=O)c1c(Nc2nc3c(F)cccc3s2)sc2c1CCCC2`, for which the Potency is 39.8 µM (active).

With `Cc1ccccc1CNC(=O)CCCn1nc(C)c2sc3ccccc3c2c1=O`, the Potency result was “inactive”.

As to `C=CCNC(=O)CSc1nc2scc(-c3ccco3)c2c(=O)n1CC=C`, the Potency is 39.8 µM (active).

Consider `Cc1ccccc1OCCSc1nc2ccc(NC(=O)c3ccco3)cc2s1`, for which the Potency entry was “inactive”.

Consider `O=C(Nc1cccc(-c2nc3ccccc3o2)c1)c1cccc(Br)c1`, for which the Potency result was “inactive”.

`O=C(NCCCO)C(=O)Nc1c2c(nn1-c1ccccc1)CSC2`: the Potency entry is “inactive”.

Consider `CC(=O)CCS(=O)(=O)c1ccc(C)c(C)c1`, for which the Potency is 50.1 µM (active).

For `CCOc1ccccc1C(=O)NCC(c1ccc(N(C)C)cc1)N1CCCC1` (configuration not stated), the Potency result is “inactive”.

As to `COc1ccc(S(=O)(=O)N2CCC(C(=O)N3CCOCC3)CC2)cc1OC`, the Potency was 79.4 µM (active).

On to `CCCCn1c(SCC(=O)N2CCC(C(=O)OCC)CC2)nc2cc(S(N)(=O)=O)ccc21`, for which the Potency entry was “inactive”.

Take `Cc1ccc(-c2nn3c(=O)cc(CN4CCN(C(=O)Nc5cccc(C(F)(F)F)c5)CC4)nc3s2)cc1`: the Potency result was “inactive”.

In the case of `CCc1ccc(S(=O)(=O)n2ccnc2)cc1`, the Potency entry was “inactive”.

`Cc1ccc(S(=O)(=O)N2CCC(C(=O)OCC(=O)N3CC(=O)Nc4ccccc43)CC2)cc1`: the Potency result was “inactive”.

On to `CCn1c(COc2ccc(OC)cc2)nnc1SCC(=O)Nc1cc(OC)ccc1OC`, for which the Potency entry was “inactive”.

Consider `Cc1cccc(Cc2c(C)nc3nc(SCc4ccccc4Cl)nn3c2C)c1`, for which the Potency result was “inactive”.

For `COc1ccc(-n2c(SCC(=O)NCc3cccs3)nnc2-c2ccoc2C)cc1`, the Potency was 39.8 µM (active).

Take `O=C(CCSCc1ccccc1F)N1CCN(c2ccc(Cl)cc2)CC1`: the Potency entry is “inactive”.

The values are drawn from PubChem BioAssay AID485364 (National Center for Advancing Translational Sciences (NCATS), 2010).
